ChEMBL document CHEMBL4513216, “Probing the Open Global Health Chemical Diversity Library for Multistage-Active Starting Points for Next-Generation Antimalarials” (ACS Infect Dis, 2020)
In all, about 69,000 compounds went through this assay and about 8,600 (12%) showed an effect of 50% or more. Only a selection was taken, and strong results are over-represented in it overall.

System: Plasmodium berghei
Assay: Screen against P. berghei liver stage (PbLuc), transformed with Luciferase, at 10uM
Assay type: functional, HepG2
Conditions: tested at 10 uM

Question: Which INHIBITION does the source give for `COC(=O)NCC(=O)N1CCCC(c2ncc[nH]2)C1` (centres undefined) here?
Answer: Its INHIBITION is 15.2%.

Question: `CN(C)[C@@H]1CCN(S(=O)(=O)c2cn(C)cn2)[C@H]1Cc1cccnc1` was tested. Which INHIBITION did it give?
Answer: Its INHIBITION is 33%.

Question: With `CCc1nc(C2CCCN(C(=O)c3cccc(Cl)c3)C2)no1` (centres undefined) as the molecule, how does the INHIBITION read?
Answer: Its INHIBITION is -19.9%.

Question: With `Cc1cccc(NC(=O)N2CCC(CO)(Nc3ccccc3)CC2)c1` as the molecule, how does the INHIBITION read?
Answer: Its INHIBITION is -15.96%.

Question: How did the INHIBITION turn out when `O=C(c1cnccn1)N1CCCC(Cc2cncc3ccccc23)C1` (centres undefined) was run?
Answer: Its INHIBITION is -39.4%.

Question: With `CNC(=O)c1sc2ccccc2c1C1CCN(c2cc(C)nc(C)n2)C1` (centres undefined) as the molecule, how does the INHIBITION read?
Answer: The INHIBITION was 74.9%.

Question: `O=C(c1ccc[nH]1)N1CCn2cc(CN3CCCC3)nc2C1` was tested. Which INHIBITION did it give?
Answer: The INHIBITION was 18.8%.

Question: With `CC(C)CCN1C2(CCN(Cc3nccs3)C2)c2ccccc2S1(=O)=O` (centres undefined) as the molecule, how does the INHIBITION read?
Answer: The INHIBITION was 78.8%.

Question: `COc1cccc(CNCc2c(C)nc3sc(C)cn23)c1OC` was tested. Which INHIBITION did it give?
Answer: Its INHIBITION is 66.4%.

Question: `CC(=O)N1CCN(C(C)C)CC(COc2ccccc2)C1` (centres undefined) was tested. Which INHIBITION did it give?
Answer: Its INHIBITION is -6.92%.

Question: For `CN(C)C(C(=O)N1CCSCC1)c1ccccc1F` (centres undefined), which INHIBITION is on record?
Answer: The INHIBITION was 32.8%.

Question: Which INHIBITION does the source give for `Cn1cc(Cl)c(C(=O)N2CCc3nc4sccc4c(=O)n3CC2)n1` here?
Answer: Its INHIBITION is -9.32%.

Question: Which INHIBITION does the source give for `CCc1nc2n(n1)CC(NCc1nc3ccccc3nc1C)CC2` (centres undefined) here?
Answer: Its INHIBITION is 53.3%.

Question: `COCCCC1CCN([C@@H]2c3ccccc3C3(CCNCC3)[C@H]2O)CC1` was tested. Which INHIBITION did it give?
Answer: Its INHIBITION is 17.5%.

Question: For `CC(=O)NCCCNC(=O)N1CCN(c2cc(F)ccc2F)CC1`, which INHIBITION is on record?
Answer: Its INHIBITION is -15%.

Question: For `N#CC1CCCN(S(=O)(=O)c2ccc(C(=O)NCC(F)F)cc2)C1` (centres undefined), which INHIBITION is on record?
Answer: The INHIBITION was 49.2%.

Question: With `O=C([C@H]1C[C@@H]2CCN(c3cccc(F)c3)C[C@H]2O1)N1CCCCO1` as the molecule, how does the INHIBITION read?
Answer: Its INHIBITION is 23.3%.

Question: For `Cc1cccnc1CN(C)c1ncnc2[nH]ccc12`, which INHIBITION is on record?
Answer: The INHIBITION was -76.9%.

Question: For `CC(C)c1cc(C(=O)N2CCc3nc(C4CCCN4)ncc3C2)cs1` (centres undefined), which INHIBITION is on record?
Answer: The INHIBITION was 28%.

Question: How did the INHIBITION turn out when `O=C(Cn1nnn(-c2cccs2)c1=O)NCC1CCOC1` (centres undefined) was run?
Answer: The INHIBITION was 13.7%.

Question: Which INHIBITION does the source give for `O=C(NCc1ccccc1CN1CCC(O)CC1)Nc1ccccc1` here?
Answer: The INHIBITION was 40.2%.

Question: For `C[C@@H]1CN(Cc2cc3ccccc3n2C)CC[C@@]1(O)C1CC1`, which INHIBITION is on record?
Answer: Its INHIBITION is 8.7%.

Question: Which INHIBITION does the source give for `O=C(NC1CCCc2nc(N3CCOCC3)ncc21)C1CCCC1` (centres undefined) here?
Answer: The INHIBITION was -5.71%.

Question: `N#Cc1ccc(NC(=O)C2CSCN2)cc1` (centres undefined) was tested. Which INHIBITION did it give?
Answer: Its INHIBITION is 39%.

Question: `O=C(Nc1cccc(CNCc2cccnc2)c1)C1CCCC1` was tested. Which INHIBITION did it give?
Answer: The INHIBITION was 39.65%.

Question: With `COc1cc(OC)cc(C2(O)CCN(Cc3nc(C)c(C)o3)CC2)c1` as the molecule, how does the INHIBITION read?
Answer: The INHIBITION was 22.2%.

Question: With `Cc1cnc(N2CCC3(C2)C(=O)N(C)CCN3Cc2cccnc2)nc1` (centres undefined) as the molecule, how does the INHIBITION read?
Answer: Its INHIBITION is -50.6%.

Question: For `COCC(=O)N1CCCC2(CCN(c3cncnc3)C2=O)C1` (centres undefined), which INHIBITION is on record?
Answer: The INHIBITION was 25.2%.

Question: Which INHIBITION does the source give for `CS(=O)(=O)c1cccc(C(=O)NCc2nc3cc(F)ccc3[nH]2)c1` here?
Answer: The INHIBITION was 64.5%.

Question: With `CN1CCN(C(=O)[C@H]2C[C@H]3[C@H](CCN3Cc3cccs3)O2)CC1` as the molecule, how does the INHIBITION read?
Answer: Its INHIBITION is -7.24%.

Question: Which INHIBITION does the source give for `COc1cccc(C(=O)N(C)C(C)c2c(C)n[nH]c2C)c1OC` (centres undefined) here?
Answer: Its INHIBITION is 12.6%.

Question: With `Cc1nnc(CNC(=O)C2CSCCC(=O)N2)o1` (centres undefined) as the molecule, how does the INHIBITION read?
Answer: Its INHIBITION is -5.22%.

Question: `COc1cccc(CNCC2CCN(CC(C)O)CC2)c1OC` (centres undefined) was tested. Which INHIBITION did it give?
Answer: The INHIBITION was 7.85%.

Question: Which INHIBITION does the source give for `CC(C)[C@@H]1CN(C(=O)c2ccc3c(c2)CCCO3)C[C@H]1NS(C)(=O)=O` here?
Answer: The INHIBITION was 71.1%.

Question: For `CCc1noc(C(C)N(C)CC(=O)Nc2ccc(C)cc2)n1` (centres undefined), which INHIBITION is on record?
Answer: The INHIBITION was 27.6%.

Question: `O=C(C1CCN(c2cccnn2)C1)N1CCOCC1` (centres undefined) was tested. Which INHIBITION did it give?
Answer: The INHIBITION was 18.3%.

Question: `CN(C)CCO[C@H]1CN(Cc2ccoc2)[C@@H]2COC[C@H]12` was tested. Which INHIBITION did it give?
Answer: Its INHIBITION is 3.25%.

Question: For `COc1cc2c(cc1CNCc1cccnc1OC)OC(C)C2` (centres undefined), which INHIBITION is on record?
Answer: Its INHIBITION is 60.2%.

Question: `CC1CCN(C(=O)[C@H]2C[C@@H]3CCN(CC4CCOCC4)C[C@@H]3O2)CC1` was tested. Which INHIBITION did it give?
Answer: Its INHIBITION is 24.9%.

Question: For `CCC(C)NC(=O)c1nn(C)c(NC(=O)c2ccccc2OC)c1F` (centres undefined), which INHIBITION is on record?
Answer: Its INHIBITION is 19.3%.

Question: With `CCNC(=O)C1(Cc2ccc(-c3ccccc3)cc2)CCCNC1` (centres undefined) as the molecule, how does the INHIBITION read?
Answer: Its INHIBITION is -0.232%.

Question: Which INHIBITION does the source give for `O=C(NC[C@H]1OC[C@@H](NC2COC2)[C@@H]1O)Nc1ccccc1` here?
Answer: The INHIBITION was 12.4%.

Question: With `Cc1ccc(NC2CCN(C(=O)Cc3ccc(C)s3)CC2)nn1` as the molecule, how does the INHIBITION read?
Answer: The INHIBITION was 27.8%.

Question: `COCCN1C[C@@H]2CCCO[C@@H]2[C@H](NC(=O)c2cnccn2)C1` was tested. Which INHIBITION did it give?
Answer: The INHIBITION was -17%.

Question: For `c1nc2c(c(C3CCOC3)n1)CCN(Cc1ccoc1)CC2` (centres undefined), which INHIBITION is on record?
Answer: The INHIBITION was 12.1%.

Question: For `Cc1cccc(S(=O)(=O)N2CCC3(CC2)CC(N(C)C)CO3)c1` (centres undefined), which INHIBITION is on record?
Answer: Its INHIBITION is 72%.

Question: How did the INHIBITION turn out when `O=C(c1ccco1)N1CCC12CCN(c1ncc(F)cn1)CC2` was run?
Answer: Its INHIBITION is 58%.

Question: How did the INHIBITION turn out when `CCn1cc(NC(=O)NCc2ccc(CN3CCOCC3)cc2)cn1` was run?
Answer: Its INHIBITION is 30.2%.

Question: How did the INHIBITION turn out when `O=C(c1cccnc1)N1CCC(Oc2cccc(C(F)(F)F)c2)CC1` was run?
Answer: The INHIBITION was 27.6%.

Question: With `CN(C)C(=O)c1ccn(COc2ccccc2Cl)n1` as the molecule, how does the INHIBITION read?
Answer: The INHIBITION was -28%.

Question: With `COC(=O)CCC(=O)N(Cc1ccc2cc[nH]c2c1)C1CC1` as the molecule, how does the INHIBITION read?
Answer: Its INHIBITION is -8.8%.

Question: `O=C(O)C1(Cc2cccc(-c3ccc(F)cc3)c2)CCOCC1` was tested. Which INHIBITION did it give?
Answer: Its INHIBITION is -22.6%.

Question: With `CCNc1nc(C)c(C(=O)N2CCC(C(O)Cc3ccccc3)CC2)s1` (centres undefined) as the molecule, how does the INHIBITION read?
Answer: The INHIBITION was 53.9%.

Question: With `CC(Cn1cccn1)NCc1nc(-c2ccco2)no1` (centres undefined) as the molecule, how does the INHIBITION read?
Answer: Its INHIBITION is 12.7%.
